Measured values from PubChem BioAssay AID1159580 (chemical genetic matrix, 2015).
The campaign covered roughly 5,500 compounds. About 2,000 (36%) were called active. Not shown: some 18% with an inconclusive outcome. No stated cut-off is given here; in the data, active means normalized growth mostly below about 0.91 (no sharp cut-off); inconclusive means no clear call, values can overlap the other calls; inactive means mostly above about 0.92. This is one part of the list.

Assay: chemical genetic growth profiling, strain panel (AID 1159580);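 further: tested at 20 µM; growth read once vehicle control cultures reached saturation at 30 °C; 1 = growth at the plate median or of vehicle wells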
Conditions: growth OD

Measured: normalized growth

CC1C(=O)OC2C1CCC1(C)C=CC(=O)C3(C)OC213 (stereo unspecified)
inactive: S. cerevisiae deletion strains, locus YAL013W, strain DEP1, stronger effect = lower value 0.968 | S. cerevisiae deletion strains, locus YBR021W, strain FUR4, stronger effect = lower value 1.01 | S. cerevisiae deletion strains, locus YBR229C, strain ROT2, stronger effect = lower value 1.01 | S. cerevisiae deletion strains, locus YCL029C, strain bik1, stronger effect = lower value 1.01 | S. cerevisiae deletion strains, locus YDL035C, strain GPR1, stronger effect = lower value 1.02 | S. cerevisiae deletion strains, locus YDL074C, strain BRE1, stronger effect = lower value 0.974 | S. cerevisiae deletion strains, locus YDL101C, strain DUN1, stronger effect = lower value 1 | S. cerevisiae deletion strains, locus YDL134C, strain PPH21, stronger effect = lower value 0.999 | S. cerevisiae deletion strains, locus YDL185W, strain tfp1, stronger effect = lower value 1.01 | S. cerevisiae deletion strains, locus YDL192W, strain arf1, stronger effect = lower value 0.999 | S. cerevisiae deletion strains, locus YDR101C, strain arx1, stronger effect = lower value 0.989 | S. cerevisiae deletion strains, locus YDR150W, strain NUM1, stronger effect = lower value 1 | S. cerevisiae deletion strains, locus YDR162C, strain NBP2, stronger effect = lower value 0.985 | S. cerevisiae deletion strains, locus YDR318W, strain mcm21, stronger effect = lower value 1.01 | S. cerevisiae deletion strains, locus YDR388W, stronger effect = lower value 1 | S. cerevisiae deletion strains, locus YDR502C, strain sam2, stronger effect = lower value 0.985 | S. cerevisiae deletion strains, locus YEL061C, strain CIN8, stronger effect = lower value 1.02 | S. cerevisiae deletion strains, locus YER110C, stronger effect = lower value 1.01 | S. cerevisiae deletion strains, locus YER155C, strain BEM2, stronger effect = lower value 1 | S. cerevisiae deletion strains, locus YER167W, strain BCK2, stronger effect = lower value 1.02 | S. cerevisiae deletion strains, locus YGL078C, strain dbp3, stronger effect = lower value 1 | S. cerevisiae deletion strains, locus YGL086W, strain mad1, stronger effect = lower value 1.01 | S. cerevisiae deletion strains, locus YGL248W, strain PDE1, stronger effect = lower value 1.01 | S. cerevisiae deletion strains, locus YGR078C, strain PAC10, stronger effect = lower value 0.989 | S. cerevisiae deletion strains, locus YGR135W, strain pre9, stronger effect = lower value 0.976 | S. cerevisiae deletion strains, locus YGR229C, strain SMI1, stronger effect = lower value 0.999 | S. cerevisiae deletion strains, locus YGR252W, strain gcn5, stronger effect = lower value 1.01 | S. cerevisiae deletion strains, locus YHR030C, strain SLT2, stronger effect = lower value 1.01 | S. cerevisiae deletion strains, locus YHR079C, strain IRE1 (second series), stronger effect = lower value 1.02 | S. cerevisiae deletion strains, locus YHR094C, strain hxt1, stronger effect = lower value 0.999 | S. cerevisiae deletion strains, locus YHR129C, strain ARP1, stronger effect = lower value 1.02 | S. cerevisiae deletion strains, locus YHR200W, strain rpn10, stronger effect = lower value 1 | S. cerevisiae deletion strains, locus YIL066C, strain RNR3, stronger effect = lower value 0.999 | S. cerevisiae deletion strains, locus YIL073C, strain SPO22, stronger effect = lower value 1.09 | S. cerevisiae deletion strains, locus YIL125W, strain kgd1, stronger effect = lower value 1.01 | S. cerevisiae deletion strains, locus YIR030C, strain dcg1, stronger effect = lower value 1 | S. cerevisiae deletion strains, locus YJL095W, strain BCK1, stronger effect = lower value 0.988 | S. cerevisiae deletion strains, locus YJL134W, strain LCB3, stronger effect = lower value 1.01 | S. cerevisiae deletion strains, locus YJL168C, strain set2, stronger effect = lower value 1.01 | S. cerevisiae deletion strains, locus YJL187C, strain SWE1 (second series), stronger effect = lower value 1.01 | S. cerevisiae deletion strains, locus YJR043C, strain POL32, stronger effect = lower value 1.06 | S. cerevisiae deletion strains, locus YJR075W, strain HOC1, stronger effect = lower value 1 | S. cerevisiae deletion strains, locus YKL009W, strain mrt4, stronger effect = lower value 1.02 | S. cerevisiae deletion strains, locus YKL068W, stronger effect = lower value 1 | S. cerevisiae deletion strains, locus YKL085W, strain MDH1 (second series), stronger effect = lower value 1.04 | S. cerevisiae deletion strains, locus YKL085W, strain MDH1, stronger effect = lower value 1.04 | S. cerevisiae deletion strains, locus YKL190W, strain CNB1, stronger effect = lower value 1.01 | S. cerevisiae deletion strains, locus YKR001C, strain vps1, stronger effect = lower value 1 | S. cerevisiae deletion strains, locus YLR039C, strain RIC1, stronger effect = lower value 1.01 | S. cerevisiae deletion strains, locus YLR058C, strain SHM2, stronger effect = lower value 1.01 | S. cerevisiae deletion strains, locus YLR102C, strain apc9, stronger effect = lower value 1.01 | S. cerevisiae deletion strains, locus YLR262C, strain YPT6, stronger effect = lower value 0.996 | S. cerevisiae deletion strains, locus YLR268W, strain sec22, stronger effect = lower value 0.959 | S. cerevisiae deletion strains, locus YLR330W, strain CHS5, stronger effect = lower value 1.01 | S. cerevisiae deletion strains, locus YLR342W, strain FKS1 (second series), stronger effect = lower value 1.06 | S. cerevisiae deletion strains, locus YLR371W, strain rom2, stronger effect = lower value 1.01 | S. cerevisiae deletion strains, locus YLR418C, strain cdc73, stronger effect = lower value 0.963 | S. cerevisiae deletion strains, locus YML016C, strain PPZ1, stronger effect = lower value 1 | S. cerevisiae deletion strains, locus YML032C, strain rad52, stronger effect = lower value 1.01 | S. cerevisiae deletion strains, locus YML124C, strain tub3, stronger effect = lower value 1 | S. cerevisiae deletion strains, locus YMR078C, strain ctf18, stronger effect = lower value 1 | S. cerevisiae deletion strains, locus YMR223W, strain ubp8, stronger effect = lower value 1.01 | S. cerevisiae deletion strains, locus YMR263W, strain SAP30, stronger effect = lower value 0.982 | S. cerevisiae deletion strains, locus YMR307W, strain GAS1, stronger effect = lower value 1.02 | S. cerevisiae deletion strains, locus YNL067W, strain RPL9B, stronger effect = lower value 0.97 | S. cerevisiae deletion strains, locus YNL128W, strain TEP1, stronger effect = lower value 1 | S. cerevisiae deletion strains, locus YNL153C, strain GIM3, stronger effect = lower value 0.989 | S. cerevisiae deletion strains, locus YNL233W, strain BNI4, stronger effect = lower value 1.01 | S. cerevisiae deletion strains, locus YNL250W, strain rad50, stronger effect = lower value 0.999 | S. cerevisiae deletion strains, locus YNL271C, strain bni1, stronger effect = lower value 1.01 | S. cerevisiae deletion strains, locus YNL298W, strain CLA4, stronger effect = lower value 0.99 | S. cerevisiae deletion strains, locus YNL307C, strain MCK1, stronger effect = lower value 1.02 | S. cerevisiae deletion strains, locus YNL322C, strain KRE1, stronger effect = lower value 1 | S. cerevisiae deletion strains, locus YNR052C, strain pop2, stronger effect = lower value 1.02 | S. cerevisiae deletion strains, locus YOL006C, strain TOP1, stronger effect = lower value 0.926 | S. cerevisiae deletion strains, locus YOL012C, strain htz1 1.83 | S. cerevisiae deletion strains, locus YOL147C, strain pex11, stronger effect = lower value 1.01 | S. cerevisiae deletion strains, locus YOR061W, strain CKA2, stronger effect = lower value 1.01 | S. cerevisiae deletion strains, locus YOR069W, strain VPS5, stronger effect = lower value 1.01 | S. cerevisiae deletion strains, locus YOR136W, strain idh2, stronger effect = lower value 1.01 | S. cerevisiae deletion strains, locus YOR144C, strain elg1, stronger effect = lower value 0.997 | S. cerevisiae deletion strains, locus YOR184W, strain ser1, stronger effect = lower value 1.01 | S. cerevisiae deletion strains, locus YOR316C, strain cot1, stronger effect = lower value 1.01 | S. cerevisiae deletion strains, locus YPL055C, strain LGE1, stronger effect = lower value 0.974 | S. cerevisiae deletion strains, locus YPL241C, strain CIN2, stronger effect = lower value 1.01 | S. cerevisiae deletion strains, locus YPR119W, strain clb2, stronger effect = lower value 0.996 | S. cerevisiae deletion strains, locus YPR141C, strain kar3, stronger effect = lower value 0.998 | S. cerevisiae deletion strains, locus YPR163C, strain tif3, stronger effect = lower value 1.01 | S. cerevisiae deletion strains, locus YPR167C, strain met16, stronger effect = lower value 1 | S. cerevisiae deletion strains, strain wtn01, stronger effect = lower value 0.996 | S. cerevisiae strains, strain wild type, stronger effect = lower value 1.01
